# Assay results reported in PubChem BioAssay (NCATS).
# Inconclusive results are not listed. Values without a mark were called inactive. The source made the active and inactive calls. Calls follow the shape of the dose curve; as a rule, active = well fitted inhibition curve with a large enough effect; inconclusive = small, poorly fitted or top-dose-only effect; inactive = flat fitted curve, though single readings scatter.
# Tested on: N140
# Test: qHTS profiling for inhibitors of Plasmodium falciparum proliferation (AID 504749); also: nearly all actives have a fitted effect of over 60% in size;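 as to activity, negative = inhibition: 0% = DMSO vehicle and full inhibition = artemisinin control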
# Conditions: P. falciparum in erythrocytes, SYBR Green DNA, 72 h; series mostly up to 28.7 µM; activity, negative = inhibition: at the top concentration
# Method in brief: (§1)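 SYBR Green fluorescence (ex 485 nm, em 535 nm) reports parasite DNA after 72 h compound exposure of infected red cells at 0.3% parasitemia, 2.5% hematocrit; signal normalized to 0.29 uM artemisinin and vehicle wells.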
# Potency is read from the fitted curve at half-maximal effect.
Compound,Potency,"activity, negative = inhibition"
COCCOC(=O)C1=C(C)NC(C)=C(C(=O)OC(C)C)C1c1cccc([N+](=O)[O-])c1 (stereo not given),12.6 µM (active),–
CNC1(C)C2CCC(C2)C1(C)C (stereo not given),–,1.55%
Cc1nc2ccccn2c(=O)c1CCN1CCC(C(=O)c2ccc(F)cc2)CC1,–,-29.9%
CN(C)CCN(Cc1cccs1)c1ccccn1,11.2 µM (active),–
CC(=O)[C@]1(O)Cc2c(O)c3c(c(O)c2[C@@H](O[C@H]2C[C@H](N)[C@H](O)[C@H](C)O2)C1)C(=O)c1ccccc1C3=O,4.47 µM (active),–
C=CCc1ccccc1OCC(O)CNC(C)C (stereo not given),11.2 µM (active),–
Fc1ccc(C(c2ccc(F)cc2)N2CCN(C/C=C/c3ccccc3)CC2)cc1,11.2 µM (active),–
CC(C)(C)c1ccc(C(=O)CCCN2CCC(OC(c3ccccc3)c3ccccc3)CC2)cc1,10 µM (active),–
CN(C(=O)CCCOc1ccc2[nH]c(=O)ccc2c1)C1CCCCC1,–,-20.7%
CCN(CC)CCNC(=O)c1cc(S(C)(=O)=O)ccc1OC,–,15.2% [at 12.8 µM]
CC1=C(C)C(=O)C(CCCCC#CCCCC#CCO)=C(C)C1=O,7.94 µM (active),–
CCOC(=O)C1=C(C)NC(C)=C(C(=O)OC)C1c1cccc([N+](=O)[O-])c1 (stereo not given),11.2 µM (active),–
NC(=Nc1ccccc1)Nc1ccccc1,–,-13.6%
CN(C)C/C=C(/c1ccc(Br)cc1)c1cccnc1,–,-28.5%
CC1=NS(=O)(=O)c2cc(Cl)ccc2N1,–,-27.3%
O=C1NCN(c2ccccc2)C12CCN(CCCC(c1ccc(F)cc1)c1ccc(F)cc1)CC2,5.62 µM (active),–
COc1cc(C(=O)OCCCN2CCCN(CCCOC(=O)c3cc(OC)c(OC)c(OC)c3)CC2)cc(OC)c1OC,12.6 µM (active),–
O=C1CC2(CCCC2)CC(=O)N1CCCCN1CCN(c2ncccn2)CC1,–,0.616%
O=C(CCCN1CCC(O)(c2cccc(C(F)(F)F)c2)CC1)c1ccc(F)cc1,7.94 µM (active),–

# Tested on: P93_24
# Test: as above
# Conditions: P. falciparum in erythrocytes, SYBR Green DNA, 72 h; series mostly up to 28.7 µM; activity, negative = inhibition: at the top concentration
# Method in brief: as §1
Compound,"activity, negative = inhibition",Potency
CC(C)COCC(CN(Cc1ccccc1)c1ccccc1)N1CCCC1 (stereo not given),7.29%,–
CNC1(C)C2CCC(C2)C1(C)C (stereo not given),-1.9%,–
COc1ccc(CN(CCN(C)C)c2ccccn2)cc1,-28.7%,–
CN(C)CCN(Cc1cccs1)c1ccccn1,–,7.94 µM (active)
CC(=O)[C@]1(O)Cc2c(O)c3c(c(O)c2[C@@H](O[C@H]2C[C@H](N)[C@H](O)[C@H](C)O2)C1)C(=O)c1ccccc1C3=O,–,4.47 µM (active)
Brc1c(NC2=NCCN2)ccc2nccnc12,–,11.2 µM (active)
COCCCC/C(=N\OCCN)c1ccc(C(F)(F)F)cc1,–,8.91 µM (active)
C=CCc1ccccc1OCC(O)CNC(C)C (stereo not given),–,4.47 µM (active)
Fc1ccc(C(c2ccc(F)cc2)N2CCN(C/C=C/c3ccccc3)CC2)cc1,–,8.91 µM (active)
CCN(CC)CCNC(=O)c1cc(S(C)(=O)=O)ccc1OC,9.87% [at 12.8 µM],–
CC1=C(C)C(=O)C(CCCCC#CCCCC#CCO)=C(C)C1=O,–,5.01 µM (active)
NC(=Nc1ccccc1)Nc1ccccc1,-19.4%,–
O=C1NCN(c2ccccc2)C12CCN(CCCC(c1ccc(F)cc1)c1ccc(F)cc1)CC2,–,4.47 µM (active)
COc1cc(C(=O)OCCCN2CCCN(CCCOC(=O)c3cc(OC)c(OC)c(OC)c3)CC2)cc(OC)c1OC,–,10 µM (active)
O=C1CC2(CCCC2)CC(=O)N1CCCCN1CCN(c2ncccn2)CC1,-7.72%,–
O=C(CCCN1CCC(O)(c2cccc(C(F)(F)F)c2)CC1)c1ccc(F)cc1,–,10 µM (active)
